For 40 molecules, growth results are on record in PubChem BioAssay (NCI).

Each structure is given as a SMILES string. Compounds without any hit were thinned out: in the full panel of roughly 83,000, 20% have a hit.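 Single-dose data. Exposure time 48 hours. Values below 10 considered active.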 Unmarked numbers belong to inactive results. Activity calls are given as the source filed them.

The subject of this assay is HL-60(TB) leukemia. Kind of assay: NCI-60 one-dose screen, 48 h (100 = growth as untreated, 0 = no growth, -100 = all killed). To be noted: 10 µM unless noted.
Turning to `CC(=O)c1ccc(NS(=O)(=O)c2cccc(C(=O)Nc3ccc(Br)cc3)c2)cc1`, the growth is 47.3% [25 µM].

Turning to `COc1ccc2nc3cc([N+](=O)[O-])ccc3c(NNc3ccccc3)c2c1`, the growth was 121%.

Turning to `c1cc(C2=N[C@@H]3c4ccccc4C[C@@H]3O2)nc(C2=N[C@@H]3c4ccccc4C[C@@H]3O2)c1`, the growth is 105%.

As for `O=C(/C=C/c1ccccc1)c1ccc(Nc2nc(Nc3ccc(F)cc3)nc(Nc3ccc(Cl)cc3)n2)cc1`, the growth is 43.9%.

For the molecule `O=C1/C(=C/c2ccc(OCCCOc3ccc(Cl)cc3)cc2)N=C2SCCCN12`, the growth was 93%.

Turning to `O=c1[nH]c(=O)n(C2C[C@H](O)[C@@H](CO)O2)cc1C(F)(F)F` (stereo not given in full), the growth is 85.8%.

For `COc1ccc(/C=C(\C#N)c2cc3ccccc3n2C(C)=O)cc1`, the growth was 83.2%.

As for `CCOC(=O)C1C(=O)OC2CCCCC21` (stereo not given), the growth is 98.5%.

With `Fc1cc(Nc2ccc3c(OCCCN4CCOCC4)cccc3n2)ccc1Cl`, the growth is 39.1%.

Take `Cc1nc2sc(C(=O)Nc3cccc4ccccc34)c(N)c2cc1C(O)c1ccccc1` (stereo not given): the growth was -55.1% (active).

As to `CCN(CC)CCNc1ccc(CO)c2sc3ccccc3c(=O)c12`, the growth was 60.8%.

As to `CC1(C)CC[C@]2(CO)CC[C@]3(C)[C@H](CC[C@@H]4[C@@]5(C)CC[C@H](O)C(C)(C)[C@@H]5CC[C@]43C)[C@H]2[C@H]1O`, the growth was 117%.

As to `O=S(=O)(NCCCNc1nccc(-c2cn(-c3ccccc3)nc2-c2ccc(Cl)c(O)c2)n1)c1ccccc1`, the growth is 83.4%.

With `NNC(=O)CSc1nc2scc(-c3ccccc3)c2c(=O)n1-c1ccccc1`, the growth was 84%.

As for `CC/C(=C(/c1ccc(OCCN(C)C)cc1)c1ccc(OC(=O)CCC(=O)c2c(C)[nH]c(/C=C3\N=C(c4ccc[nH]4)C=C3OC)c2C)cc1)c1ccccc1`, the growth was 24.2%.

Turning to `COc1cc(C(=O)/C=C/c2ccc(OCCCCCC[P+](c3ccccc3)(c3ccccc3)c3ccccc3)cc2)cc(OC)c1OC`, the growth is 11.5%.

As to `CCO/C=N/S(=O)(=O)c1cc2c(cc1Cl)NC=NS2(=O)=O`, the growth was 112%.

With `CCCCCCCC/C=C\CCCCCCCC(=O)Oc1cccc2cccnc12`, the growth was 83.9%.

For `Cc1nn(-c2ccccc2)cc1/C=C1\SC(N2CCCCC2)=NC1=O`, the growth was 93%.

With `CC[C@H](Nc1nc(N)nc(C2CC2)c1C#N)c1nc2cccc(NCc3ccc(C(=O)NO)cc3)c2c(=O)n1-c1ccccc1`, the growth was -19.3% (active).

With `Cc1ccc(NC(=O)Cn2nncc2CN2C(=O)CSC2=O)cc1C`, the growth is 95%.

In the case of `CSc1nn2c(-c3cc4cc(Br)ccc4oc3=O)ccnc2c1C#N`, the growth was 102%.

For `O=C(O)c1occ(Cl)c1Cl`, the growth is 75.3%.

With `O=C1CCC(=O)CC1`, the growth was 97.7%.

Consider `CN(C)Cc1ccc(C(=O)Nc2ccc3ncnc(Nc4ccc(Oc5cccc(F)c5)c(Cl)c4)c3c2)cc1`, for which the growth is -41.7% (active).

Regarding `CCc1cccc2c1S/C(=C/c1ccc(Cl)cc1)C2=O`, the growth was 93.5%.

For the molecule `ClCCOCCn1cnc2c(Cl)nc(Cl)nc21`, the growth is 40.9%.

`CC(C)C(=O)Nc1ncc(C(=O)NCCN(Cc2ccccc2)C(=O)c2ccc(S(=O)(=O)Nc3ccccc3)cc2)s1`: the growth was 107%.

`NC1=NN(O)C2=CC([N+](=O)[O-])C=CC2=N1` (stereo not given): the growth is 103%.

In the case of `COc1ccc2ccccc2c1/C=N/N1CCCCC1`, the growth was 94.3%.

In the case of `CC(C)(C)[Si](C)(C)OC1[C@@H](COC(=O)NC(=O)CCl)O[C@@H](n2cnc3c(N)ncnc32)[C@H]1O[Si](C)(C)C(C)(C)C` (stereo not given in full), the growth is -48.3% (active).

For `N#CSCc1ccc(CSC#N)c(Cl)c1`, the growth is 23%.

`COc1ccc(-c2n/c(=C\c3c(O)[nH]c4ccc(OC)cc34)cc3c2=Nc2ccccc2-3)cc1`: the growth is 81%.

Regarding `O=C(N=Nc1c(O)[nH]c2ccccc12)Nc1ccc(F)cc1`, the growth was 94.5%.

Take `COc1cc2c(c(Br)c1N)-c1cc(Br)c(N)cc1C2=O`: the growth was 88.9%.

As to `O=C1NC(=S)NC(=O)C1CC(=O)n1c(-c2ccccc2)nc2ccccc21`, the growth is 104%.

For `NCCOCCOc1ccccc1`, the growth is 108%.

In the case of `Cc1ccccc1SSc1ccccc1C`, the growth is 99.6%.

Turning to `CCN(CC)CCCOc1cccc2c1C(=O)c1cccc(OCCCN(CC)CC)c1C2=O`, the growth was 30.3%.

As to `COc1cc2nc(-c3ccc(-c4nn[nH]n4)cc3)[nH]c(=O)c2cc1OC`, the growth is 93.8%.
